The results in this text go back to PubChem BioAssay (NCATS).

“And” between values parts separate entries of the source, which are not always exact repeats. Equal values may be shown once. Values without a mark were called inactive. Records with an inconclusive call do not appear. The source made the active and inactive calls. Unless noted, calls follow the shape of the dose curve; as a rule, active = well fitted curve in the direction sought with a large enough effect; inconclusive = small, poorly fitted or top-dose-only effect, or another doubt; inactive = no such curve, though single readings can be large; an effect the other way counts as inactive or inconclusive.

Assay [1] is described as follows: Drug repurposing screens with cells derived from glioblastoma tumor samples (AID 1345199). Also: nearly all actives have a fitted effect of over 40% in size. Also: potency is read from the fitted curve at half-maximal effect. As to activity, negative = cell killing: % is scaled to controls: 0 for no effect and ±100 for the full control effect. Particulars: GBM patient neurospheres viability, ATP luminescence, 48 h. In short, it runs like this: (§1)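 Four patient lines of CD133+ GBM neurospheres were screened at several concentrations; hits were retested in those lines plus three slower-growing GBM lines, using 48-hour treatment and ATP-based viability.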

The next assay has as its system astro (control astrocytes). The assay is described as above. As to conditions: viability, ATP luminescence, 48 h; series mostly up to 45.9 µM. The procedure, abridged: as §1
Assay [2] in a line: qHTS assay for small molecule activators of the human pregnane X receptor (PXR) signaling pathway (AID 720659; call rule not given here; also: 0% is about no effect). As to conditions: DPX-2 HepG2 CYP3A4-luciferase, 24 h; series mostly up to 92.3 µM. For orientation: Quantitative high-throughput screening tests each substance at several concentrations.
The nature of assay [3]: qHTS assay to identify inhibitors of the type 1 interferon - major histocompatibility complex class I in skeletal muscle: Counter screen cell viability and HiBit confirmation (AID 1347412). Also: nearly all actives have a fitted effect of over 60% in size. Also: potency is read from the fitted curve at half-maximal effect. As to activity change, negative = inhibition: % is scaled to controls: 0 for no effect and ±100 for the full control effect. As to conditions: iHSKM muscle cells + IFN-b, HiBiT or CellTiter-Glo, 24 h. In short, it runs like this: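 Human myoblast knock-in line, 4.0 ng/ml IFN-beta stimulation, 24 h compound treatment. Endpoints: HiBiT lytic luminescence (HLA-B level) and CellTiter Glo (ATP). Dosing 12 concentrations, 3-fold steps, 46 uM highest final.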

The target in assay [4] is Nuclear receptor subfamily 1 group I member 2 (Rattus norvegicus) (UniProt Q9R1A7). Description: qHTS assay for small molecule activators of the rat pregnane X receptor (rPXR) signaling pathway (AID 651751; call rule not given here; also: 0% is about no effect). Particulars: rPXR reporter cells, luciferase (One-Glo), 24 h.
Sequence of Nuclear receptor subfamily 1 group I member 2 (Rattus norvegicus) (Q9R1A7 whole entry, looked up): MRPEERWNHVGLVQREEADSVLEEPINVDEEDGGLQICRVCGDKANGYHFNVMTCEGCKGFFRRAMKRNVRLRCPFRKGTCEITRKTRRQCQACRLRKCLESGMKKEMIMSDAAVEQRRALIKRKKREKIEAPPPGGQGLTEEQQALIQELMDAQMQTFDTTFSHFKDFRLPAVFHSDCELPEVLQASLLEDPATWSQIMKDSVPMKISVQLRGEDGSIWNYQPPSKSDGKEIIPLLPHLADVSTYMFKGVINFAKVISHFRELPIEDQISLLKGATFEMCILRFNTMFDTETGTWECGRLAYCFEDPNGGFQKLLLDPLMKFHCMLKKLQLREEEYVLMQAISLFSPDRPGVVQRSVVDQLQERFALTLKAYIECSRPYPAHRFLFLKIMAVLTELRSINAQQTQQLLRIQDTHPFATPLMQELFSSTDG
The mark [5] stands for this setting: at 45.9 µM (top of the series), tumour line B.
Where [6] appears, read: at 46.1 µM (top of the series), tumour line C.
Where [7] appears, read: at 46 µM (top of the series), tumour line A.
Where [8] appears, read: at 45.9 µM (top of the series), tumour line D.

Consider `CCC(=O)NCCC1CCc2ccc3c(c21)CCO3` (configuration not stated), for which the activity, negative = cell killing in assay [1] (setting [5]) is -16.2%; in assay [1] (setting [6]), -14.5%. Further, the Potency in assay [1] (tumour line A) is 11.2 µM (active). Moreover, in the assay with astro, the Potency result was “inactive”.
As for `CCOC(=O)C1=C(C)NC(C)=C(C(=O)OCC)C1c1ccccc1C=CC(=O)OC(C)(C)C`, the activity, negative = cell killing in assay [1] (setting [6]) is 2.25%. Further, the Potency in assay [1] (tumour line A) was 2.24 µM (active); in assay [1] (tumour line D) it was 12.6 µM (active); in the assay on astro, 20 µM (active).
With `CC1(C)O[C@@H]2C[C@H]3[C@@H]4CCC5=CC(=O)C=C[C@]5(C)[C@H]4[C@@H](O)C[C@]3(C)[C@]2(C(=O)CO)O1`, the results for the activity, negative = cell killing in assay [1] (setting [5]), in assay [1] (setting [7]) and in assay [1] (setting [6]) were -5.55%, -10.6% and -10.7%, respectively. Also, the Potency entry with astro is “inactive”.
Turning to `O=C1CSC2(CCN(CCCN3c4ccccc4Sc4ccc(Cl)cc43)CC2)N1`, the activity, negative = cell killing in assay [1] (setting [6]) was -24.2%. In addition, the results for the Potency (in assay [1] (tumour line A); in assay [1] (tumour line D); with astro) were 3.16 µM (active), 20 µM (active) and 25.1 µM (active), respectively.
For `CCOC(C)=O`, the activity, negative = cell killing in assay [1] (setting [5]) is -6.99%; in assay [1] (setting [8]) it was -8.33%; in assay [1] (setting [7]), -18.3%; in assay [1] (setting [6]), 2.8%. The Potency result in the assay with astro is “inactive”. The molecule was called inactive in assay [2].
On to `CCCCCCCCCCCCCCCCCCOP(=O)([O-])OC1CC[N+](C)(C)CC1`, for which the activity, negative = cell killing in assay [1] (at 20 µM (top of the series), tumour line C) is -12.3%; in assay [1] (at 21.2 µM (top of the series), tumour line B) it was -9.9%; in assay [1] (at 21.2 µM (top of the series), tumour line D), -6.99%. In addition, in the assay on astro, the Potency entry is “inactive”.
With `CC[C@@H](C(=O)O)[C@@H]1O[C@@H]([C@@H](C)[C@H](O)[C@H](C)C(=O)[C@H](CC)[C@H]2O[C@]3(C=C[C@@H](O)[C@]4(CC[C@@](C)([C@H]5CC[C@](O)(CC)[C@H](C)O5)O4)O3)[C@H](C)C[C@@H]2C)[C@@H](C)C[C@@H]1C`, the Potency in the assay on astro is 0.794 µM (active).
For `CC(C(=O)O)c1ccc(N2Cc3ccccc3C2=O)cc1` (configuration not stated), the Potency with astro was 10 µM (active).
Regarding `Clc1cc(Cl)c(OCC#CI)cc1Cl`, the Potency result in the assay on astro was “inactive”.
`CO[C@H]1C[C@@H]2CC[C@@H](C)[C@@](O)(O2)C(=O)C(=O)N2CCCC[C@H]2C(=O)O[C@H]([C@H](C)C[C@@H]2CC[C@@H](OCCO)[C@H](OC)C2)CC(=O)[C@H](C)/C=C(\C)[C@@H](O)[C@@H](OC)C(=O)[C@H](C)C[C@H](C)/C=C/C=C/C=C/1C`: the Potency in the assay on astro is 25.1 µM (active).
As for `O=C(Nc1cccc(C(F)(F)F)c1)c1cc(Br)cc(Br)c1O`, the Potency with astro is 2.51 µM (active).
For `C=C1CC[C@@H]2[C@](C)(CO)[C@H](O)CC[C@@]2(C)[C@@H]1C/C=C1/C(=O)OC[C@H]1O`, the Potency in the assay with astro is 25.1 µM (active); in assay [3] (HiBiT), 12.5 µM (active). Moreover, the activity change, negative = inhibition in assay [3] (Viability, at 45.9 µM (top of the series)) is -7.87%.
As for `C=C[C@]1(C)C[C@@H](OC(=O)CSC(C)(C)CNC(=O)[C@H](N)C(C)C)[C@]2(C)[C@H](C)CC[C@]3(CCC(=O)[C@H]32)[C@@H](C)[C@@H]1O`, the Potency entry in the assay with astro is “inactive”.
In the case of `CC(C)(C)NC(=O)[C@@H]1C[C@@H]2CCCC[C@@H]2CN1C[C@@H](O)[C@H](Cc1ccccc1)NC(=O)[C@H](CC(N)=O)NC(=O)c1ccc2ccccc2n1`, the activity, negative = cell killing in assay [1] (setting [6]) is 7.54%. Also, the Potency in assay [1] (tumour line A) is 4.47 µM (active). The Potency result in the assay on astro is “inactive”.
For `CC[C@@H](C(=O)[C@@H](C)[C@@H](O)[C@H](C)CCc1ccc(C)c(O)c1C(=O)O)[C@H]1O[C@](CC)([C@H]2CC[C@](O)(CC)[C@H](C)O2)C[C@@H]1C`, the Potency in the assay with astro is 7.08 µM (active).
In the case of `CCCCCCCC/C=C\CCCCCCCC(=O)O`, the activity, negative = cell killing was 3.38% in assay [1] (setting [5]), -14.1% in assay [1] (setting [8]) and 14.2% in assay [1] (setting [6]). Besides, the Potency result in the assay with astro is “inactive”. The max response in assay [4] is 0.673% and 2.82%. Also, the molecule was called inactive in assay [2].
For `CC[C@@]1(O)C(=O)OCc2c1cc1n(c2=O)Cc2cc3c([N+](=O)[O-])cccc3nc2-1`, the Potency in the assay on astro is 1.26 µM (active).
Consider `CCCCCCOc1ccc(C(=N)N(CCCC)CCCC)c2ccccc12`, for which the Potency in the assay with astro is 17.8 µM (active).
In the case of `CCOc1ccc2c(c1)C(C)=CC(C)(C)N2`, the activity, negative = cell killing in assay [1] (setting [6]) was -10%. In assay [1] (tumour line A), the Potency is 39.8 µM (active). The Potency result with astro is “inactive”.
Regarding `O=C(Nc1ccc(Br)cc1)c1cc(Br)c(Br)s1`, the Potency in the assay with astro was 11.2 µM (active).
Consider `CCCCCCCCCCCCCC[n+]1ccc(C)cc1`, for which, in the assay on astro, the Potency is 3.16 µM (active).
